Source: publication PMC4552634, “A New Set of Chemical Starting Points with Plasmodium falciparum Transmission-Blocking Potential for Antimalarial Drug Discovery” (PLoS ONE, 2015)
The campaign covered roughly 13,000 compounds. About 3,200 (25%) showed an effect of 50% or more. Some of the results follow.

Each molecule was assayed on P. falciparum stage V gametocytes. Conditions: 48 h, 5 µM; inhibitor.
Set-up: BacTiter-Glo ATP luminescence viability of purified stage V gametocytes in 384-well plates, per cent inhibition versus DMSO
In the case of `Cc1cccc(C)c1CNc1nc(N2CCOCC2)cc2c(C)c(C)[nH]c12` [TCMDC-134210], the “% Inhibition” value is reported as 43.54%. In the case of `COc1ccccc1NC(=O)Nc1ccc(-c2ccc(-c3nc4cccc(C)c4[nH]3)s2)cc1` [TCMDC-133201], the “% Inhibition” value is reported as -21.27%. With `O=C(N[C@@H](CC1CCCCC1)C(=O)NC1CCCCC1)c1ccc(O)c(-c2cccc(C(F)(F)F)c2)c1` [TCMDC-140810] the “% Inhibition” value was 6.892%. For `Cc1ccccc1C1CCN(C2CCC(NC(=O)c3ccc(-c4cccc(C(F)(F)F)c4)o3)CC2)CC1` (stereo not drawn) [TCMDC-134108], the “% Inhibition” value was 57.44%. `CC(=O)N1N=C(c2[nH]c3ccc(Br)cc3c2C)OC1c1ccccc1` (stereo not drawn) [TCMDC-124752] was tested, and the “% Inhibition” value was 9.307%. `COC(=O)C(Cc1ccccc1)NC(=O)NC1CCN(c2ccnc(Nc3ccc(F)cc3)n2)C1` (stereo not drawn) [TCMDC-133597] was tested, and the “% Inhibition” value was 34.56%. `CC1CN=C(c2cccc(NC(=O)Nc3cccc(C4=NCC(C)N4)c3)c2)N1` (stereo not drawn) [TCMDC-137194] was tested, and the “% Inhibition” value was 7.217%. For `O=C(Nc1cccc(-c2cccc(-c3nc4ccc(C(F)(F)F)cc4[nH]3)c2)c1)c1cnc[nH]1` [TCMDC-136935], the “% Inhibition” value was 37.83%. `CCN(CC)CCCC(C)Nc1c2ccccc2nc2ccc3ccccc3c12` (stereo not drawn) [TCMDC-137518] was tested, and the “% Inhibition” value was 45.6%. In the case of `NC(N)=NC(=O)Nc1ccc(Cl)c(Cl)c1` [TCMDC-124295], the “% Inhibition” value is reported as -4.176%. In the case of `NS(=O)(=O)c1cccc(N=Cc2c(O)[nH]c3ccc(S(=O)(=O)Cc4c(Cl)cccc4Cl)cc23)c1` [TCMDC-135947], the “% Inhibition” value is reported as 101.9%. With `Cc1ccc(CN2CCCN(Cc3cccc(NC(=O)c4ccc(Cl)c(Cl)c4)c3)CC2)cc1` [TCMDC-141835] the “% Inhibition” value was 80.74%. For `CCOc1cc(C)ccc1N1CCN(CCN2CCC(NC(=O)c3ccc(-c4ccc(C#N)cc4)cc3)CC2)CC1` [TCMDC-138866], the “% Inhibition” value was 88.4%. `O=C(/C=C/c1ccc(Cl)c(Cl)c1)NCCCCCN1CCC(c2c[nH]c3c(-c4ccccc4)cccc23)CC1` [TCMDC-139399] was tested, and the “% Inhibition” value was 108%. For `CN(Cc1ccccc1)C1CCCN(c2cc(NC(=O)c3cccs3)ccn2)C1` (centres unmarked) [TCMDC-135007], the “% Inhibition” value was -39.99%. With `Cc1ccc(-c2nnc3c4ccccc4c(C)nn23)cc1S(=O)(=O)N1CCN(CCO)CC1` [TCMDC-124482] the “% Inhibition” value was 63.32%. In the case of `CCC(C)OC(=O)C1=C(C)NC2=C(C(=O)CC(c3ccc(OC)c(OC)c3)C2)C1c1ccc(C)o1` (centres unmarked) [TCMDC-123735], the “% Inhibition” value is reported as 31.33%. With `COc1cccc(NC(=O)Nc2ccc(Nc3nc(C)cc(N4CCCC4)n3)cc2)c1` [TCMDC-124957] the “% Inhibition” value was -12.57%. `NCc1ccc(CNCc2cccc(-c3cccc(-c4nc5ccccc5[nH]4)c3)c2)cc1` [TCMDC-132817] was tested, and the “% Inhibition” value was 74.49%. `O=S(=O)(c1cccc(C(F)(F)F)c1)N1CCC(CO)(Cc2cccc(C(F)(F)F)c2)CC1` [TCMDC-124606] was tested, and the “% Inhibition” value was 41.83%. In the case of `COc1ccc2nccc([C@@H](O)CN3CCC(NCC(O)Cc4ccccc4)CC3)c2c1` (stereo partly drawn) [TCMDC-140702], the “% Inhibition” value is reported as 11.24%. `Cc1cc2nc(-c3ccc(/C=C/C(=O)NC4CCCCC4)cc3)[nH]c2cc1C` [TCMDC-140435] was tested, and the “% Inhibition” value was -5.542%. `CC[C@H]1CN2CC[C@@H]1C[C@H]2[C@H](O)c1ccnc2ccc(OC)cc12` [TCMDC-142003] was tested, and the “% Inhibition” value was 82.89%. For `N#Cc1c(N2CCN(c3ccc(F)cc3)CC2)nc(N)c2c(N)nc3c(c12)CC(=O)N3C1CC1` [TCMDC-124490], the “% Inhibition” value was 43.84%. For `COc1ccccc1CCNc1nc(C)cc(N[C@@H](Cc2ccccc2)C(=O)NCc2cccs2)n1` [TCMDC-134802], the “% Inhibition” value was 51.92%. In the case of `Cc1cc(Nc2ccc(Cl)c(Cl)c2)n2nc(C)nc2n1` [TCMDC-124417], the “% Inhibition” value is reported as -6.756%. In the case of `CC(C)(Oc1ccc(Cl)cc1)C(=O)NCCC1CCN(CCCCCNC(=O)/C=C/c2ccc(Cl)c(Cl)c2)CC1` [TCMDC-140004], the “% Inhibition” value is reported as 87.45%. In the case of `Clc1nc2ccccn2c1C=Cc1ccc2ccccc2n1` [TCMDC-125327], the “% Inhibition” value is reported as -7.636%. In the case of `CN1CCCC1CNS(=O)(=O)c1ccc(C(=O)NCC2CC2)cc1` (centres unmarked) [TCMDC-133683], the “% Inhibition” value is reported as 0.07982%. `CCNc1cc(C(=O)N[C@@H](Cc2ccccc2)[C@H](O)CNC2(CC)CCCCC2)cc(N2CCCCS2(=O)=O)c1` [TCMDC-135209] was tested, and the “% Inhibition” value was 82.14%. For `COc1ccc(CCn2c(C3CCCCC3)nc3oc4ccccc4c(=O)c3c2=O)cc1` [TCMDC-125003], the “% Inhibition” value was 26.12%. With `O=C(c1cccc(Cl)c1)N1CCN(c2ccc([N+](=O)[O-])c(NC3CC3)c2)CC1` [TCMDC-125827] the “% Inhibition” value was 67.12%. For `COc1ccc(C(=O)CCC(=O)N(CCC2CCCN2C)Cc2ccc(-c3ccc(CNCCc4ccc(S(C)(=O)=O)cc4)cn3)cc2)cc1F` (stereo not drawn) [TCMDC-141513], the “% Inhibition” value was -2.666%. With `COc1ccc2nccc([C@@H](O)CN3CCC(NCc4ccc5c(c4)sc(=O)n5C)CC3)c2c1` [TCMDC-141149] the “% Inhibition” value was -6.737%. For `CCc1nc(N)nc(N)c1-c1ccc(Cl)cc1` [TCMDC-125860], the “% Inhibition” value was 8.374%. `Cn1nc(-c2cccc(CNC3CCc4ccccc43)c2)c2cnc(NCCCN3CCCC3)nc21` (centres unmarked) [TCMDC-135034] was tested, and the “% Inhibition” value was 78.32%. For `O=C(Cc1cccc(Cl)c1)Nc1cccc(-c2c[nH]c3nc(Nc4cccc(OCc5ccccc5)c4)ncc23)c1` [TCMDC-134680], the “% Inhibition” value was -43.48%. In the case of `CN1CCC(NC(=O)c2cccc(Nc3cc(Nc4cccc(Br)c4)ncn3)c2)CC1` [TCMDC-124773], the “% Inhibition” value is reported as -81.1%. `O=C(NC1CCN(CCC[C@]2(c3ccc(Cl)c(Cl)c3)CCCN(C(=O)c3ccccc3)C2)CC1)c1ccc(Cl)cc1` [TCMDC-141713] was tested, and the “% Inhibition” value was -34.58%. With `C=CCNC(=O)CCCN=C(N)N` [TCMDC-131668] the “% Inhibition” value was 6.787%. With `CC(C)CNCc1cccc(-c2ccc(CNc3ccc(C(=O)c4ccccc4)cc3)cc2)c1` [TCMDC-140728] the “% Inhibition” value was 10.94%. In the case of `Cc1cc(C2CCN(CCCCNC(=O)c3ccc(-c4ccc(C(F)(F)F)cc4)cc3)CC2)c(C)cc1OCC(N)=O` [TCMDC-138800], the “% Inhibition” value is reported as 4.975%. `COc1ccc(C2CC(=O)C3=C(C2)NC(C)=C(C(=O)OC(C)C)C3c2ccccc2F)cc1OC` (centres unmarked) [TCMDC-124038] was tested, and the “% Inhibition” value was 37.21%. With `Cc1ccc(CN2CCCN(Cc3cccc(C(=O)Nc4ccc(C(C)(C)C)cc4)c3)CC2)s1` [TCMDC-135991] the “% Inhibition” value was -86.63%.
